Screening data as filed in PubChem.
Shown are actives, neighbours in structure and some others; about 3.8% of the full set was active somewhere.
HepG2 tox = HepG2 cytotoxicity, counter-screen for TGF-b inhibitors; HepG2 CAGA-GFP viability, ATP luminescence, 18 h; Potency, µM (titrated, usually from 46.1 µM), inactives show at the highest dose activity change, negative = cytotoxicity, hits mostly cytotoxic; 410,000 compounds, 0.76% hits
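CellTiter-Glo luminescence gave cytotoxicity after 18 hours at 37 degrees C. The cells were HepG2 CAGA-GFP in 1% FBS DMEM, stimulated with 500 pg/mL TGF-beta after compound addition. %Activity was normalised to no-cell wells (complete cell-killing) and DMSO (no toxicity), and curves were fitted and classified.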
A549 tox-1 = kills or reduces viability of A549 cells in Nrf2 counter-screen. A549 ARE-Fluc cells, CellTiter-Fluor viability, 18-24 h. Potency, µM (titrated, usually from 46 µM), for the others: top-dose activity change, negative = cytotoxicity, hits mostly inhibitors. 390,000 compounds, 0.16% hits; also: % is scaled to controls: 0 for no effect and ±100 for the full control effect
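Cytotoxicity counterscreen: CellTiter-Fluor fluorescence was measured in A549 ARE_Fluc cells after 18-24 h of compound exposure in a concentration series. The subsequent BugLite luminescent read reports ARE-luciferase activity.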
ATXN2 expr inh = ATXN2 expression inhibition; Potency, µM (top dose mostly 57 µM), for inactives: at the top dose activity change, negative = inhibition, usual class: inhibitors; 360,000 compounds, 0.72% hits; HEK-293 ATXN2-luciferase reporter, luminescence, 24 h; also: % is scaled to controls: 0 for no effect and ±100 for the full control effect; nearly all actives have a fitted effect of over 55% in size
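qHTS (up to 57 uM final) was run with 24 h compound exposure of reporter cells at 37 °C. Each well was multiplexed: SteadyGlo luminescence measured ATXN2-luciferase expression after a fluorogenic Gly-Phe-AFC viability readout (25 uM final).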
TGFb inhibitor = blocks TGF-b signaling | HepG2 CAGA-GFP TGF-b/SMAD3 reporter, GFP fluorescence, 18 h; TGF-beta stimulated, 500 pg/mL final | Potency, µM (highest dose often 46.1 µM), inactives show at the top dose activity, negative = inhibition, actives largely listed as inhibitors | 410,000 compounds, 1.2% hits | AID 588855; also: % is scaled to controls: 0 for no effect and ±100 for the full control effect; nearly all actives have a fitted effect of over 65% in size
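Inhibition was scored as loss of TGF-beta-induced (500 pg/mL final, 18 hours, 37 degrees C) GFP in HEPG2 cells carrying a CAGA-GFP reporter, in DMEM with 1% FBS. Well GFP was summed per cell; Activity was normalised to unstimulated and stimulated DMSO wells, then concentration-response fitting.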
Nrf2 block = blocks Nrf2 signaling. A549 ARE-Fluc reporter, luciferase luminescence, 18-24 h. Potency, µM (doses to about 46 µM), for the others: at the top dose activity change, negative = inhibition, most hits filed as inhibitors. 360,000 compounds, 2.1% hits; also: % is scaled to controls: 0 for no effect and ±100 for the full control effect; nearly all actives have a fitted effect of over 60% in size
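Quantitative HTS in A549 cells stably bearing an antioxidant response element-firefly luciferase construct. Inhibition of Nrf2-driven transcription was scored by luminescence after 18-24 h of compound exposure at 37 °C.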
ATXN viability = viability counter-screen for ATXN expression inhibitors; S2 cells (HEK-293 line with an ATXN2-luciferase reporter) viability, CellTiter-Fluor protease fluorescence, 24 h; 400,000 compounds, 0.49% hits; Potency, µM (doses to about 56.7 µM), most hits filed as cytotoxic; also: nearly all actives have a fitted effect of over 40% in size
FLuc counter 3 = firefly luciferase inhibition, Nrf2 hit validation. shares compounds with Nrf2 block. purified firefly luciferase, luminescence inhibition. Potency, µM (top dose mostly 57.5 µM), for the others: at the highest dose activity change, negative = inhibition, actives largely listed as inhibitors. 1,400 compounds, 4% hits. AID 720522; also: % is scaled to controls: 0 for no effect and ±100 for the full control effect; nearly all actives have a fitted effect of over 65% in size
Target sequence (P08659 whole entry, looked up): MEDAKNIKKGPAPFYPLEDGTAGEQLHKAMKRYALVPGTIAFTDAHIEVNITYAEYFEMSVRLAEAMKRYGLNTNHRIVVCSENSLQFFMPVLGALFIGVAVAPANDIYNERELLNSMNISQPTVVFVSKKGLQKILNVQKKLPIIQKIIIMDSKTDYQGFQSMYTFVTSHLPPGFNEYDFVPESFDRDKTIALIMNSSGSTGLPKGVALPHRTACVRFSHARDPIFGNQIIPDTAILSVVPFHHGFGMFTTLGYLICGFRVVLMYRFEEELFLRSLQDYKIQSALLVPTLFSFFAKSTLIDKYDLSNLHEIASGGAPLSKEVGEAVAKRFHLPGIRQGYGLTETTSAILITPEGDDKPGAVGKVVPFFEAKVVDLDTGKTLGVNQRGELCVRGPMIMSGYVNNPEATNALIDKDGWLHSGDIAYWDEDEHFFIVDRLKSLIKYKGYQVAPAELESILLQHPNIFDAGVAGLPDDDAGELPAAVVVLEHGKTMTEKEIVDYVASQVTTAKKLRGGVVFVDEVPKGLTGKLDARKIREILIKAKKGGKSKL
A549 tox-2 = counter-screen for Nrf2 inhibitors: cytotoxicity in A549 ARE cells; shares compounds with Nrf2 block; A549 ARE-Fluc cells, cytotoxicity counterscreen; Potency, µM (top dose mostly 46.1 µM), for inactives: at the highest dose activity change, negative = cytotoxicity, most hits filed as inhibitors; 1,400 compounds, 2% hits;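 also: cells exposed to compounds for 18 to 24 hours; % is scaled to controls: 0 for no effect and ±100 for the full control effect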
Nrf2 ARE inh = reduces Nrf2 ARE reporter signal in A549 cells. A549 ARE-firefly luciferase reporter, luminescence. 1,400 compounds, 74% hits. shares compounds with Nrf2 block. Potency, µM (titrated, usually from 46.1 µM), inactives show at the top dose activity change, negative = inhibition, usual class: inhibitors; also: % is scaled to controls: 0 for no effect and ±100 for the full control effect; nearly all actives have a fitted effect of over 65% in size
* = called active by the depositor; i = inactive; ? = inconclusive; · = no result shown; ! = a repeat was not active. Calls follow the shape of the dose curve; as a rule, active = well fitted curve in the direction sought with a large enough effect; inconclusive = small, poorly fitted or top-dose-only effect, or another doubt; inactive = no such curve, though single readings can be large; an effect the other way counts as inactive or inconclusive. Potency is read from the fitted curve at half-maximal effect.

SMILES	HepG2 tox	A549 tox-1	ATXN2 expr inh	TGFb inhibitor	Nrf2 block	ATXN viability	FLuc counter 3	A549 tox-2	Nrf2 ARE inh
Cc1oc(=O)oc1COC(=O)[C@@H]1N2C(=O)[C@@H](NC(=O)[C@H](N)c3ccccc3)[C@H]2SC1(C)C	·	·	3%	·	·	i	·	·	·
OCCN1CCN(CC/C=C2/c3ccccc3Sc3ccc(Cl)cc32)CC1	-106%	-10%	?	?	1%	?	·	·	·
C(=N\Nc1nc2ccccc2[nH]1)/c1ccccn1	-83%	?	·	?	?	?	·	·	·
COc1cc(NC(=O)c2cccs2)c(OC)cc1NC(=O)CCC(=O)Nc1ccc2ncccc2c1	-34%	-3%	?	?	5.8µM*	?	-13%	2%	-11%
COc1ccc(CNC(=O)c2cc3c(C)nc4ccccc4c3o2)c(OC)c1	-28%	-22%	-31%	-26%	5.2µM*	?	-2%	-5%	·
CC(=O)NC(C)(c1ccccc1)c1nc(-c2cc(F)cc(F)c2)cs1 (centres undefined)	-15%	·	3%	7%	·	i	·	·	·
O=c1c2ccccc2nc2n1CCN2Cc1ccc(Cl)cc1	-9%	-21%	-12%	?	5.8µM*	i	-16%	-12%	4.1µM*
CCCCC(=O)NC(c1ccc(N(C)C)cc1)c1ccc2cccnc2c1O (centres undefined)	-62%	-9%	?	?	?	?	·	·	·
CCCOC(c1ccccc1)(c1ccc(C(F)(F)F)cc1)C(Oc1nc(C)cc(C)n1)C(=O)O (centres undefined)	-26%	-28%	·	?	3.3µM*	i	-1%	-29%	1.8µM*
O=C(NCC(c1ccco1)N1CCCC1)c1ccc(Cl)c(S(=O)(=O)N2CCc3ccccc32)c1 (centres undefined)	-20%	8.2µM*	-26%	?	1.3µM*	?	-14%	-29%	·
COc1ccc(CC(=O)Nc2cc(S(=O)(=O)N3CCCCC3)ccc2C)cc1OC	-29%	?	-24%	?	4.1µM*	i	1%	-6%	7.3µM*
CC(C)c1ccc(-c2nnn(CCC(=O)O)n2)cc1	-2%	-2%	0.56µM*	0%	0.33µM*	i	11µM*	-3%	0.82µM*
Clc1ccc(/C=C/c2ccnc3ccccc23)c(Cl)c1	-42%	·	·	?	·	·	?	-6%	?
CCc1ccccc1NC(=O)Cn1nc2c3cc(F)ccc3n(Cc3cccc(C)c3)cc-2c1=O	-53%	6%	7%	0%	20%	i	·	·	·
Oc1ccccc1C(Nc1nccs1)c1ccc2cccnc2c1O (centres undefined)	-17%	?	7.1µM*	?	5.8µM*	i	1%	-27%	13µM*
O=C1C2CC3N1CCC31c3ccccc3-n3c1c2ccc3=O (centres undefined)	18%	1%	2%	23%	-20%	?	·	·	·
Cc1cccnc1CN1CCN(C(=O)c2cc(COc3ccc4ncccc4c3)on2)CC1	-1%	-16%	-35%	?	4.1µM*	i	0%	-2%	?
O=C(Nc1ccc(-c2nc3ccccc3s2)cc1)c1cc(-n2cnnc2)ccc1Cl	-40%	?	?	?	2.3µM*	i	?	-13%	7.3µM*
CCCCCCCCCCCCCCCC(=O)Nc1ccn(C2OC(CO)C(O)C2O)c(=O)n1 (centres undefined)	2%	-3%	-20%	-15%	?	i	0%	-11%	0.82µM*
CC(=O)Nc1ccc(OS(=O)(=O)c2c(C)cc(C)cc2C)cc1	3%	15%	·	-2%	3%	i	·	·	·
Cc1cccc(/C=C/C(=O)c2cc(Br)ccc(=O)c2O)c1	-29%	?	12%	?	?	i	·	·	·
O=C(CCCN1C(=O)/C(=C/c2ccccc2Cl)SC1=S)NNC(=O)c1ccc(Cl)cc1	0%	0%	?	1%	8.2µM*	i	-5%	-22%	7.3µM*
COCC1CCN(C(=O)c2cc(COc3ccc4ncccc4c3)on2)CC1	-21%	-27%	-29%	-26%	3.7µM*	i	-12%	-5%	7.3µM*
COc1cc(CN(C)c2ncnc3sccc23)ccc1OC(F)F	-3%	-16%	-5%	4%	9.2µM*	i	-4%	1%	8.2µM*
O=C(O)CCCC(=O)OCc1c(-c2ccccc2)ncc2ccccc12	-4%	-4%	-8%	-2%	-29%	i	·	·	·
SMILES	HepG2 tox	A549 tox-1	ATXN2 expr inh	TGFb inhibitor	Nrf2 block	ATXN viability	FLuc counter 3	A549 tox-2	Nrf2 ARE inh
COCCN(C(=O)CSc1nnc(Nc2ccccc2F)s1)c1c(N)n(Cc2ccccc2)c(=O)[nH]c1=O	-6%	-9%	16%	3%	15%	i	·	·	·
COc1cc2sc3ccc(C#Cc4ccc(N)cc4)cc3c(=O)c2cc1OC	-31%	-21%	-5%	?	4.6µM*	i	-22%	?	2.3µM*
CCOC(=O)C1CCCN(C(=O)c2cc3c(Cl)nc4ccccc4c3s2)C1 (centres undefined)	-39%	0%	14µM*	-24%	5.8µM*	?	-1%	0%	8.2µM*
Cc1c(/C=C/c2ccnc3ccccc23)ccc(N(C)C)c1C	-43%	·	·	?	·	·	-21%	-16%	?
CCOc1ccc(S(=O)(=O)N2CCN(C(=O)c3cc(C4CC4)nn3-c3ccccc3)CC2)cc1	14%	-7%	7%	-19%	?	i	·	·	·
O=C(c1cc(C2CC2)nn1-c1ccccc1)N1CCN(Cc2c(F)cccc2Cl)CC1	-26%	5%	·	?	-13%	i	·	·	·
CNc1c(NS(=O)(=O)c2ccc3c(c2)CCCC3)c(=O)oc2ccccc12	12%	1%	11%	1%	-2%	i	·	·	·
CCCCCCCC(=O)OCC(=O)[C@@]1(O)CC[C@H]2[C@@H]3CCC4=CC(=O)CC[C@]4(C)[C@H]3[C@@H](O)C[C@@]21C	2%	-1%	-6%	7%	0.46µM*	i	3%	-5%	0.33µM*
CCNC(=S)N1CCN(c2nc(CC)nc3sc4c(c23)CCCC4)CC1	-15%	-18%	-10%	?	?	?	·	·	·
